# According to the supplement of paper PMC12632987:
# The full ranking holds about 4,500 sequences; the median of “median log2 fold change of GCK-ALFA target abundance (FLAG IP / Myc IP barcode read proportion)” is about 0.078, and the lowest 2% start at about -0.6. This is one part of a sample in which the lowest values are shown more often than they occur.
# B1: GBRAP_96_7095 (protein)
# chain: MLEEAKKLVKELIKALDTDPEKAEELAKKLLEFPVEVVTEALVEVVKKPEDAAKIAKLLLKLGDEKAEEVLLEAAEKAPGDISKAIIDAMEAYEKEQEAA
# B2: GBRAP_128_3565 (protein)
# chain: STAELVAEARALLAAIKAADAEEARALAERLADLIAAASPEARAAIVETILARLPELTAEQLDILADVFAARRATADPAVAEALAEIQVEALNVREEKEE
# B3: GBRAP_14_3799 (protein)
# chain: MEEREKAIEEITEETLEILEEILADAPEEVRERVLELVEEARERIIKEKLSPDEIAELEDELLEEVAKILADAPPEVRAQVLAAISVGMGEIILEVEELE
# B4: GBRAP_160_4163 (protein)
# chain: MEEAEELIKEVEEETKEAIELIEGESIEQRKVIIAGHFGVIIMTLFESDVVSDEVVDFAVELRDELVKWIDENPDASLEEIKKKIKEAEKKIKEKIKKDA
# B5: GBRAP_35_5613 (protein)
# chain: EDVQLAVDSFVDMAEAIIELIPEIDDETLAALAQSLIKFAKSLLKEEKNNKEALEKIKEAMEKLLEALKKYRSDNPLIQKVAKEVQEVIKEAEKAIKEVK
# B6: GBRAP_52_5915 (protein)
# chain: MSAELEAKLDEMLAAVKAGKLEEARAIAREIVESLDDEELRELVELFAERVRAAPLEDLPAWWRLAEILAEELEEAGKDEVLADDLLNRTAAAIYEKLQA
# B7: GBRAP_160_4375 (protein)
# chain: SEELKELIKEIEELKKEFEELAKDLSPEEVKILAKGVLSEIAALVFENEAVSEETKDKIMEIIDKALEELDKLKDASPEEIVAVTTEAVNEIIELIKKEI
# B8: GBRAP_14_3854 (protein)
# chain: MEKLIAAVKKTAEAAIEFAKELLPEHAEEVGKKIKELAEKIIEKIKKENLNKEEVAELIRKMAEELGKFIKEKGYASDEEIAAFKAFIENEALLELEKVE
# B9: GBRAP_52_5907 (protein)
# chain: MKEELEKILNEIIEAVKAGKLEEARKIARELAEKYDDETLEEFIELFAEMVLEAPEEDLPYYWKAAEILAEEFEREGKDEVLADLLLSRTAAAIYEKLQR
# B10: GBRAP_26_5463 (protein)
# chain: MDEAFRAALDAVDAAAATLPNPNAAAAVTAEAATVLEELEEAIEAGEDIAAAVAAARDELLAAARAIGEEEGLPAATIAAMEATLTAIFDALEAALKAAA
# B11: GBRAP_26_5467 (protein)
# chain: MDAAFAAARDRIDAIAAKLPDPRAAAALRALADTELLELEERIEAGEDIDAAVDAARDAFLAEAREILEDAGLPEELIAKTLAEFEAVFDDLRAALKAAQ
# B12: GBRAP_52_6357 (protein)
# chain: KLEEALALLERALEAMLAGREDEARAILREIVETYDDETILAAFERLAEKILGKSVEEAEAFLDLALLLADVMDELGRDEAVGDEIEAIAAKAYMTVLEK
# B13: GBRAP_160_3973 (protein)
# chain: SEEVEELKKEIKELFDEAKKLIEGESYEERLTIIKVMVGDILLLADENPLISDEVEDKIDEIGDELIETIEKNPDLTDEEIKKLIDEAEEKILKTIDEAF
# B14: GBRAP_43_5767 (protein)
# chain: SKELVEGAFETAILLLEDPSISEETKVKAIIAAMELAADEGYVDKELLEKVVELAGKTLSKESLEKILKAAKKLAKEYPESKEAFEEAAKKLEEAIAKKE
# B15: GBRAP_64_6486 (protein)
# chain: EEEIKKLHEETLKQAKKLVELLKDSSEELQKQAKEVLELIEKSKEASLEEAAKLLAEAAKLLNELLKSPELTEEQKDQVAETLDLVSELLWLVVEKELEK
# B16: GBRAP_52_5904 (protein)
# chain: MREELRAQVEEMLALVRAGDLEGARALAREIAETLNDEELRLLIEEVAALVREAPLEELPAWWRLAEIMAEAFEEAGKDEVLADDLLAATAAAIHERLQR
# B17: GBRAP_184_5166 (protein)
# chain: MIKEFEIKIENVEEAKEKIEEIKKEVEGLKAELYVIVETKELTVEIAKAILEGLKEMKEKGYVTSITVEFTGKIDEETLDVAVKLADEAGVKLVIAIDEE
# B18: GBRAP_139_3707 (protein)
# chain: SALEELIAEARRLTREMREDPEAALEALVELLLSVSEEELEVLVEAIAEELSRLPLDEAEELADRLLELVEERFKDEDKIDIVEAVLNGALARKAAEEEA
# B19: GBRAP_128_3416 (protein)
# chain: ADAALVAKAKELLEKMKTADAATAAALADEIAALIAAADLETAEAIAEVIEEELPKLTAEQLDILADALRAALPAASPEKAEILAGVLVDALNEAEEKEE
# Target: GABARAP, O95166
# Sequence (O95166 whole entry, the tested form may be a part): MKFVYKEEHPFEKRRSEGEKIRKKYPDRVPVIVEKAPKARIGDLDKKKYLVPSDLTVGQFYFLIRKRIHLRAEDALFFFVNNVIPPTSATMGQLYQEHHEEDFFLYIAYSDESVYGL
# Experiment: median log2 fold change of GCK-ALFA target abundance (FLAG IP / Myc IP barcode read proportion) (log2 ratio); each designed protein is fused to an ALFA-tag nanobody in HEK293 cells to bring the named protein to FLAG-tagged glucokinase (GCK); Myc marks an untargeted standard; higher = target protein stabilised (more abundant)
# Details: target protein: 3xFLAG-MCP-GCK-ALFA reporter; HEK293 landing pad (RPLP)
# Procedure, shortened: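 Sequencing of reverse-transcribed, amplified circular RNA barcodes from anti-FLAG and anti-Myc immunoprecipitates provided the readout for an ALFA-nanobody-fused binder library recombined into HEK293 landing-pad cells. Those cells were induced with 2 μg mL^−1 doxycycline, transfected with a plasmid expressing a FLAG-tagged target and a Myc-tagged standard, and lysed after 48 h. Target abundance is the per-binder median log2 ratio of FLAG to Myc barcode read proportions. Only barcodes at a proportion of ≥10^−7 in both replicates and binders with ≥3 barcodes per replicate were kept, with a 10^−6 pseudocount added before the two replicates were pooled.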
row,Binder,median log2 fold change
1,B1,0.344
2,B2,0.318
3,B3,-0.611
4,B4,0.215
5,B5,-0.07
6,B6,-0.669
7,B7,0.194
8,B8,0.381
9,B9,-0.881
10,B10,0.261
11,B11,0.199
12,B12,-0.492
13,B13,-0.605
14,B14,0.243
15,B15,0.19
16,B16,-0.644
17,B17,0.0333
18,B18,-0.0884
19,B19,0.247
